Our source for the outcome and AC50 values is PubChem BioAssay (EPA / NIEHS).

Conditions in all cases: primary human HUVEC with PBMC; actives raise or lower the signal
Experiment [1] is described as follows: BSK_LPS_PGE2: BioMAP Diversity Plus: LPS Assay for Prostaglandin E2 (PGE2) Biomarker Activity (AID 2283082).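 For AC50: secreted prostaglandin E2 measured by ELISA in LPS-stimulated co-culture.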 The method in brief: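 ELISA read-out of PGE2 from human umbilical vein endothelial cells co-cultured with peripheral blood mononuclear cells under LPS, 24 h post-dose. Gain or loss of signal scored relative to DMSO baseline.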
Read-out in experiment [2]: Macrophage colony-stimulating factor (MCSF), CSF1 (gene 1435)
Kind of experiment: BSK_LPS_MCSF: BioMAP Diversity Plus: LPS Assay for Macrophage colony-stimulating factor (MCSF) Biomarker Activity (AID 2283083). Put shortly:
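HUVEC + PBMC co-culture (human primary), 24 h post-dose; M-CSF by ELISA; gain/loss of signal fitted bidirectionally vs DMSO baseline.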

Read-out in experiment [3]: Tissue Factor, F3 (gene 2152)
Kind of experiment: BSK_LPS_TissueFactor: BioMAP Diversity Plus: LPS Assay for Tissue Factor Biomarker Activity (AID 2283084). The method in brief: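 HUVEC/PBMC co-culture, LPS-activated; CD142 ELISA read 24 h post-dose; bidirectional curve fit vs DMSO negative control.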

Read-out in experiment [4]: Tumor necrosis factor (Homo sapiens) (UniProt P01375)
Kind of experiment: BSK_LPS_TNFa: BioMAP Diversity Plus: LPS Assay for Tumour Necrosis Factor alpha (TNFa) Biomarker Activity (AID 2283085).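 For AC50: TNFa protein level quantified by ELISA in the co-culture.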 The method in brief:
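HUVEC/PBMC co-culture, LPS-stimulated; 24 h post-dose; TNFa by ELISA; gain or loss of signal fitted bidirectionally vs DMSO baseline.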

Read-out in experiment [5]: Vascular cell adhesion molecule 1 (VCAM1), VCAM1 (gene 7412)
Kind of experiment: BSK_LPS_VCAM1: BioMAP Diversity Plus: LPS Assay for Vascular cell adhesion molecule 1 (VCAM1) Biomarker Activity (AID 2283086). Put shortly: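 ELISA read-out of VCAM-1 at 24 h post-dosing in an LPS-driven HUVEC/PBMC primary human co-culture; gain or loss of signal fitted bidirectionally against DMSO baseline. Cytotoxicity tracked in parallel cultures by SRB total-protein staining.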

Read-out in experiment [6]: CD38, CD38 (gene 952)
In words: BSK_SAg_CD38: BioMAP Diversity Plus: SAg Assay for CD38 Biomarker Activity (AID 2283087). The method in brief:
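Measures CD38 on a human endothelial/PBMC co-culture driven by SEB and TSST-1, 24 h after compound exposure, using ELISA with fluorescence detection; DMSO defines baseline for bidirectional curve fitting.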

Read-out in experiment [7]: CD40, CD40 (gene 958)
Kind of experiment: BSK_SAg_CD40: BioMAP Diversity Plus: SAg Assay for CD40 Biomarker Activity (AID 2283088). The method in brief: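 HUVEC/PBMC co-culture, 24 h post-dose; CD40 by ELISA, fluorescence intensity; bidirectional fit vs DMSO negative control.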

Read-out in experiment [8]: CD69, CD69 (gene 969)
Kind of experiment: BSK_SAg_CD69: BioMAP Diversity Plus: SAg Assay for CD69 Biomarker Activity (AID 2283089).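 For AC50: cell surface CD69 protein quantified by ELISA with fluorescence detection.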 Put shortly: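 Values derive from bidirectional fitting relative to DMSO vehicle. Cells: umbilical vein endothelium plus peripheral blood mononuclear cells, treated 24 h before fluorescent ELISA for CD69.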

Read-out in experiment [9]: Monocyte Chemoattractant Protein-1 (MCP1), CCL2 (gene 6347)
In words: BSK_SAg_MCP1: BioMAP Diversity Plus: SAg Assay for Monocyte Chemoattractant Protein-1 (MCP1) Biomarker Activity (AID 2283090). The method in brief: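 Values derive from bidirectional fitting of ELISA-measured MCP1 against DMSO controls. Readings were taken 24 h after dosing human vascular endothelial cells co-cultured with peripheral blood mononuclear cells under superantigen stimulation.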

Read-out in experiment [10]: E-selectin (Homo sapiens) (UniProt P16581)
In words: BSK_SAg_Eselectin: BioMAP Diversity Plus: SAg Assay for Eselectin Biomarker Activity (AID 2283091). The method in brief:
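E-selectin ELISA readout at 24 h post-dosing in human umbilical vein endothelial cell/PBMC co-culture; gain or loss of signal fitted relative to DMSO baseline.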

Calls of active or inactive are those of the source. Rule for the calls: active = hit-call score of the fitted dose curve at least 0.9, where 1 is the maximum; inactive = score below 0.9.

Sequence of Tumor necrosis factor (Homo sapiens) (P01375 whole entry, looked up): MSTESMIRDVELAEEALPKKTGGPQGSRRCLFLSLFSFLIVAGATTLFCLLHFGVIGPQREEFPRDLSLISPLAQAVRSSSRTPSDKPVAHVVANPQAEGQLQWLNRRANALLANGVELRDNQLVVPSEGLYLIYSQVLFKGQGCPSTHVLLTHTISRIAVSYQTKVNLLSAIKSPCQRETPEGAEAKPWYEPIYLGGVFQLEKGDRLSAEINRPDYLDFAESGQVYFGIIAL
Sequence of E-selectin (Homo sapiens) (P16581 whole entry, looked up): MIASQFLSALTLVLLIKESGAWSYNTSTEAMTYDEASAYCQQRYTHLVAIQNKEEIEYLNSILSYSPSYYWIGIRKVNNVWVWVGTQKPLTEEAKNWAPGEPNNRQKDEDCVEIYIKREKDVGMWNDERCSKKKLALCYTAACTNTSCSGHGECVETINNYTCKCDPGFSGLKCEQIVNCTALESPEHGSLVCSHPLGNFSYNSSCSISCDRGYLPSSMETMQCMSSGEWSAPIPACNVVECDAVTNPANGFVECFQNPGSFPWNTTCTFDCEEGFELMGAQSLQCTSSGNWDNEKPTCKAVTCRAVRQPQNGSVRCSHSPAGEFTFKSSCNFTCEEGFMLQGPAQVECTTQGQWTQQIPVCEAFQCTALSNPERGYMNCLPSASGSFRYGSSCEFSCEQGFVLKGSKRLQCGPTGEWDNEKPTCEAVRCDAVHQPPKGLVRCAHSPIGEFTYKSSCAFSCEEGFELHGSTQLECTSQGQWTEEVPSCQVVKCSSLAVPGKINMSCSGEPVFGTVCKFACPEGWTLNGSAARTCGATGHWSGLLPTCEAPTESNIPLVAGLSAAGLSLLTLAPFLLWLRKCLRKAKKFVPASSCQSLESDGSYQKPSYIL

In the case of `COc1cccc(-c2ccc(/C=C\CN3CCCCCC3)cc2Cl)c1`, the outcome in experiment [1], in [2], in experiment [3], in [4] and in experiment [9] was inactive. Besides, the concentration at half-maximal activity (AC50) – broadly, the concentration at which the activity in the assay is half-maximal – in [5] is 26 µM (active); in experiment [6], 29.1 µM (active); in experiment [7] it was 27.3 µM (active); in [8], 30.4 µM (active); in experiment [10], 29.8 µM (active).

`CCOc1cccc(-n2cc(C(=O)N3CCN(c4cc(C(=O)O)c5ccccc5c4)CC3)nc2-c2ccc(C)cc2)c1`: the AC50 in [1] was 29.4 µM (active); in [2] it was 23.2 µM (active); in [3], 19.2 µM (active); in experiment [4], 20.9 µM (active); in [5], 14.2 µM (active); in experiment [6], 28.2 µM (active). In addition, the concentration at half-maximal activity (AC50) in experiment [7] was 13.6 µM (active); in [8], 21.7 µM (active); in experiment [9], 28.3 µM (active); in [10] it was 19.2 µM (active).

As for `CC(O)CN(CCN(CC(C)O)CC(C)O)CC(C)O` (stereo not given), the result in experiment [1], in experiment [2], in experiment [3], in [4], in experiment [5] and in experiment [6] was inactive. Moreover, the result in experiment [7], in [8], in experiment [9] and in [10] was inactive.

Turning to `CCOCCOCCOCCO`, the outcome in experiment [1], in [2], in [3], in [4], in experiment [5] and in experiment [6] was inactive. Further, the outcome in [7], in experiment [8], in [9] and in [10] was inactive.

For `Cc1c(-c2cccnc2)c2ccccc2n1CCCCC(=O)O`, the AC50 in experiment [1] was 1.14 µM (active). Also, the outcome in experiment [2], in [3], in [4], in [5], in [6] and in experiment [7] was inactive. The result in experiment [8], in experiment [9] and in experiment [10] was inactive.

As for `COCCOCCOCCOC`, the outcome in experiment [1], in experiment [2], in [3], in [4], in experiment [5] and in experiment [6] was inactive. For the same compound, the result in experiment [7], in experiment [8], in [9] and in experiment [10] was inactive.

Regarding `CCCCC(CC)COC(=O)CCCCCCCCC(=O)OCC(CC)CCCC` (stereo not given), the result in experiment [1], in experiment [2], in experiment [3], in experiment [4], in [5] and in [6] was inactive. The result in experiment [7], in experiment [8], in experiment [9] and in experiment [10] was inactive.

As to `Nc1cccc(N)c1`, the result in experiment [1], in experiment [2], in experiment [3], in experiment [4], in [5] and in experiment [6] was inactive. In addition, the result in [7], in experiment [8], in [9] and in [10] was inactive.

On to `O=C(O)CC(O)C(=O)O` (stereo not given), for which the outcome in experiment [1], in experiment [2], in experiment [3], in experiment [4], in [5] and in experiment [6] was inactive. Also, the outcome in experiment [7], in experiment [8], in [9] and in [10] was inactive.

In the case of `CCCCCCCCCCCCc1ccccc1`, the result in experiment [1], in [2], in [3], in [4], in [5] and in [6] was inactive. The outcome in [8], in [9] and in [10] was inactive. Besides, in experiment [7], the AC50 was 31.8 µM (active).

For the compound `COc1ccc(/C=C/S(=O)(=O)NC(=O)c2ccc(C)cc2Cl)cc1`, the result in experiment [1], in experiment [2], in experiment [3], in [4], in experiment [5] and in [6] was inactive. The result in experiment [8], in experiment [9] and in experiment [10] was inactive. Moreover, the half-maximal activity concentration (AC50) in [7] is 4.18 µM (active).

`O=C1CCC(N2C(=O)c3ccccc3C2=O)C(=O)N1` (stereo not given): the outcome in experiment [1], in experiment [2], in experiment [3], in [4], in experiment [5] and in experiment [6] was inactive. In addition, the outcome in [7], in experiment [8], in [9] and in [10] was inactive.

For the compound `CCn1nc(Cc2ccccc2)cc1C1CCN(C[C@H]2C[C@H](N(C)[C@@H](C(=O)O)C(C)C)C[C@@H]2c2cccc(F)c2)CC1`, the outcome in experiment [1], in experiment [2], in experiment [3], in [4], in experiment [5] and in experiment [6] was inactive. The result in experiment [7], in experiment [8], in [9] and in experiment [10] was inactive.

Turning to `CC(C)CCCCCCCOC(=O)CCCCC(=O)OCCCCCCCC(C)C`, the outcome in experiment [1], in experiment [2], in experiment [3], in experiment [4], in [5] and in experiment [6] was inactive. For the same compound, the result in experiment [7], in experiment [8], in experiment [9] and in experiment [10] was inactive.

For `CC(C)=CCCC(C)CCO` (stereo not given), the result in [1], in experiment [2], in experiment [3], in experiment [4], in experiment [5] and in [6] was inactive. Also, the result in experiment [7], in experiment [8], in [9] and in [10] was inactive.

As to `CC(C)CC(C)(O)C#CC(C)(O)CC(C)C` (stereo not given), the outcome in [1], in [2], in [3], in experiment [4], in experiment [5] and in experiment [6] was inactive. In addition, the result in [7], in experiment [8], in experiment [9] and in experiment [10] was inactive.

In the case of `O=C(O)c1cc(N=Nc2ccc(S(=O)(=O)Nc3ccccn3)cc2)ccc1O`, the result in experiment [1], in [2], in experiment [3], in experiment [4], in [5] and in experiment [6] was inactive. The outcome in [7], in experiment [8], in [9] and in [10] was inactive.

`CC(C)c1cccc(C(C)C)c1N1C(=O)c2ccc(O)cc2C1=O`: the outcome in experiment [1], in experiment [3] and in [4] was inactive. Also, the AC50 in [2] was 9.36 µM (active); in experiment [5], 10.1 µM (active); in experiment [6], 13.6 µM (active); in [7] it was 18.9 µM (active); in experiment [8] it was 19.1 µM (active); in [9], 37.1 µM (active). For the same compound, the AC50 in [10] is 30.9 µM (active).

As for `CCc1cc(SCc2sc(-c3ccc(C(F)(F)F)cc3)nc2CN2CCN(c3ccc(OC)cc3)CC2)ccc1OCC(=O)O`, the AC50 in [1] is 20 µM (active); in [2] it was 13.3 µM (active); in experiment [3], 30.2 µM (active); in experiment [4], 38.1 µM (active); in experiment [5] it was 24.7 µM (active); in experiment [6], 10.3 µM (active). Besides, the AC50 is 11.7 µM (active) in [7], 15.1 µM (active) in [8], 11.4 µM (active) in experiment [9] and 12.2 µM (active) in experiment [10].

Take `CN(C)c1ccc(Cc2ccc(N(C)C)cc2)cc1`: in experiment [1], the concentration at half-maximal activity (AC50) is 5.6 µM (active). Further, the result in experiment [2], in [3], in experiment [4], in [5], in experiment [6] and in [7] was inactive. Further, the result in experiment [8], in experiment [9] and in experiment [10] was inactive.
